Measured values: the supplement of paper PMC6522484
± gives the standard deviation of the averaged measurements.

What was measured:
DLD1 [1] = assay: cell viability (CellTiter-Glo) relative to plate median (fraction of plate median); higher = more viable cells; details: 5 µM; treatment time 24 h; reporter: 7TFP
Outline: (§1)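 On parallel plates, a Tecan F500 reader recorded either firefly luciferase or CellTiterGlo luminescence. The plates held colorectal cancer cells stably transduced with lentiviral TCF/Wnt firefly luciferase reporters (7TFP or TCF4/Wnt), seeded in 384-well format and treated 24 h later with library compounds at a final 5 µM for 24 h. Per-well signals were normalised to the plate median (webcellHTS2, additive, no log transformation), and two independent replicates were averaged.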

HCT116 [2] = assay: as above; details: 5 µM; treatment time 24 h; reporter: TCF4/Wnt
Outline: as §1

SW480 [3] = assay: as above; details: 5 µM; treatment time 24 h; reporter: 7TFP
Outline: as §1

DLD1 [4] = assay: TCF/Wnt firefly luciferase reporter signal relative to plate median (fraction of plate median); higher = higher Wnt reporter signal; details: 5 µM; treatment time 24 h; reporter: 7TFP
Outline: as §1

SW480 [5] = assay: as above; details: 5 µM; treatment time 24 h; reporter: 7TFP
Outline: as §1

DLD1 [6] = assay: TCF/Wnt firefly luciferase reporter signal relative to plate median (fraction of plate median); higher = higher Wnt reporter signal; details: 10 µM, treatment time 24 h
Outline: (§2)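 Kinase inhibitor library compounds were added at a final 10 µM for 24 h to colorectal cancer cells in 384-well plates, 24 h after seeding. The cells stably expressed lentiviral TCF/Wnt firefly luciferase reporters. Firefly luciferase and CellTiterGlo luminescence came from parallel plates, and each well was normalised to its plate median (webcellHTS2, additive, untransformed), averaged over two independent replicates.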

HCT116 [7] = assay: as above; details: 10 µM; treatment time 24 h; reporter: TCF4/Wnt
Outline: as §2

SW480 [8] = assay: as above; details: 10 µM; treatment time 24 h; reporter: 7TFP
Outline: as §2

Row | Compound | cell viability (DLD1 [1]) | cell viability (HCT116 [2]) | cell viability (SW480 [3]) | TCF/Wnt firefly luciferase reporter signal (DLD1 [4]) | TCF/Wnt firefly luciferase reporter signal (SW480 [5]) | TCF/Wnt firefly luciferase reporter signal (DLD1 [6]; reporter: 7TFP) | TCF/Wnt firefly luciferase reporter signal (DLD1 [6]; reporter: TCF4/Wnt) | TCF/Wnt firefly luciferase reporter signal (HCT116 [7]) | TCF/Wnt firefly luciferase reporter signal (SW480 [8])
1 | NS(=O)(=O)c1cc2c(cc1C(F)(F)F)NC(Cc1ccccc1)NS2(=O)=O (stereo not drawn) | 0.992 ± 0.04 | 0.969 ± 0.058 | 0.9875 ± 0.0035 | 0.836 ± 0.075 | 0.885 ± 0.064 |  |  |  | 
2 | Cc1cccc2c3c(ccc12)C1=C(C(=O)C3=O)[C@@H](C)CO1 | 0.936 ± 0.1 | 0.825 ± 0.011 | 1.03 ± 0.014 | 0.955 ± 0.15 | 1.08 ± 0.15 |  |  |  | 
3 | Cc1cc2c(s1)Nc1ccccc1N=C2N1CCN(C)CC1 | 0.979 ± 0.0057 | 1.14 ± 0.12 | 1.03 ± 0.063 | 1.05 ± 0.071 |  |  |  |  | 
4 | OC(Cn1cncn1)(Cn1cncn1)c1ccc(F)cc1F | 0.889 ± 0.033 | 0.883 ± 0.069 | 0.9295 ± 0.0064 | 1.09 ± 0.028 | 1.01 ± 0.054 |  |  |  | 
5 | CCCCCc1c2c(cc(O)c1C(=O)O)OC(=O)c1c(cc(OC)cc1C(=O)CCCC)O2 | 0.958 ± 0.036 | 0.973 ± 0.14 | 1 ± 0.013 | 0.963 ± 0.034 | 1.05 ± 0.16 |  |  |  | 
6 | O=c1c(-c2ccccc2)coc2cc(O)cc(O)c12 | 0.94 ± 0.11 | 0.883 ± 0.027 | 0.993 ± 0.053 | 0.926 ± 0.097 | 1.04 ± 0.18 |  |  |  | 
7 | NCC(O)CC(=O)O (stereo not drawn) | 1.035 ± 0.0071 | 1.04 ± 0.09 | 0.965 ± 0.028 | 1.04 ± 0.035 | 1.07 ± 0.035 |  |  |  | 
8 | CC(=O)CCCCn1c(=O)c2c(ncn2C)n(C)c1=O | 0.93 ± 0.015 | 0.911 ± 0.054 | 0.94 ± 0.051 | 1.15 ± 0.085 | 1.03 ± 0.014 |  |  |  | 
9 | O=C(/C=C/c1ccc(O)c(O)c1)O[C@@H]1C[C@](O)(C(=O)O)C[C@@H](O)[C@H]1O | 0.9805 ± 0.0064 | 0.95 ± 0.071 | 0.9255 ± 0.0092 | 0.931 ± 0.096 | 0.9705 ± 0.0064 |  |  |  | 
10 | C=C1C2CCC3(C)C(c4ccoc4)OC(=O)CC13OC1CC(=O)C(C)(C)C(CC(=O)OC)C12C (stereo not drawn) | 0.97 ± 0.012 | 0.934 ± 0.0099 | 0.925 ± 0.044 | 1.04 ± 0.12 | 1.09 ± 0.13 |  |  |  | 
11 | COc1ccc(C(=O)c2ccccc2)c(O)c1 | 1.04 ± 0.042 | 1.185 ± 0.0071 | 1.01 ± 0.016 | 0.8625 ± 0.0064 | 1.05 ± 0.028 |  |  |  | 
12 | CC1=C(/C=C/C(C)=C/C=C/C(C)=C/C=C/C=C(C)/C=C/C=C(C)/C=C/C2=C(C)C(=O)[C@@H](O)CC2(C)C)C(C)(C)C[C@H](O)C1=O | 1.05 ± 0.057 | 1.07 ± 0.042 | 1 ± 0.027 | 1.06 ± 0.11 | 0.824 ± 0.099 |  |  |  | 
13 | CCN(CC)CC(=O)Nc1c(C)cccc1C | 1.05 | 1.1 ± 0.021 | 1.02 ± 0.021 | 1.06 ± 0.05 | 1.03 ± 0.021 |  |  |  | 
14 | O=C(/C=C/C=C/c1ccc2c(c1)OCO2)N1CCCCC1 | 1 ± 0.038 | 1.05 ± 0.12 | 1.03 | 1.16 ± 0.18 | 1.08 ± 0.19 |  |  |  | 
15 | CC(=O)[C@@]1(O)CC[C@H]2[C@@H]3CCC4=CC(=O)CC[C@]4(C)[C@H]3CC[C@@]21C | 0.947 ± 0.12 | 0.926 ± 0.063 | 0.922 ± 0.12 | 1.035 ± 0.0071 | 1.02 |  |  |  | 
16 | COc1ccc(-c2cc(=O)c3c(O)c(OC)c(OC)c(OC)c3o2)cc1 | 1.01 ± 0.032 | 1.04 ± 0.072 | 1.02 ± 0.055 | 0.953 ± 0.062 | 1.01 ± 0.021 |  |  |  | 
17 | Cc1ccccc1-n1c(Cn2nc(-c3cccc(O)c3)c3c(N)ncnc32)nc2cccc(C)c2c1=O |  |  |  |  |  | 1.07 ± 0.042 | 0.89 ± 0.021 | 0.841 ± 0.44 | 1.07 ± 0.12
18 | c1ccc2c(c1)CN1CCCC1=N2 | 1.03 ± 0.028 | 1.09 ± 0.24 | 0.998 ± 0.032 | 0.935 ± 0.15 | 0.944 ± 0.064 |  |  |  | 

Row | Compound | cell viability (DLD1 [1]) | cell viability (HCT116 [2]) | cell viability (SW480 [3]) | TCF/Wnt firefly luciferase reporter signal (DLD1 [4]) | TCF/Wnt firefly luciferase reporter signal (SW480 [5]) | TCF/Wnt firefly luciferase reporter signal (DLD1 [6]; reporter: 7TFP) | TCF/Wnt firefly luciferase reporter signal (DLD1 [6]; reporter: TCF4/Wnt) | TCF/Wnt firefly luciferase reporter signal (HCT116 [7]) | TCF/Wnt firefly luciferase reporter signal (SW480 [8])
19 | CCOC(=O)Nc1nc2ccccc2[nH]1 | 1.03 ± 0.028 | 0.887 ± 0.016 | 1.06 ± 0.035 | 0.971 ± 0.056 | 0.959 ± 0.0057 |  |  |  | 
20 | C[C@@H]1Cc2cc(O)cc(O)c2C(=O)O1 [6-Hydroxymellein] | 0.98 ± 0.0071 | 0.987 ± 0.018 | 1.015 ± 0.0071 | 0.927 ± 0.1 | 0.974 ± 0.037 |  |  |  | 
21 | COc1ccc(-c2oc3c(CC=C(C)C)c(O[C@@H]4O[C@H](CO)[C@@H](O)[C@H](O)[C@H]4O)cc(O)c3c(=O)c2O[C@@H]2O[C@@H](C)[C@H](O)[C@@H](O)[C@H]2O)cc1 | 1.03 ± 0.014 | 1.1 ± 0.085 | 0.957 ± 0.048 | 0.977 ± 0.1 | 0.974 ± 0.03 |  |  |  | 
22 | C[C@]12C=CC(=O)C=C1CC[C@@H]1[C@@H]2[C@@H](O)C[C@@]2(C)[C@H]1CC[C@]2(O)C(=O)CO | 1.01 ± 0.014 | 1.09 ± 0.035 | 1.04 ± 0.069 | 1.03 ± 0.035 | 1.04 ± 0.088 |  |  |  | 
23 | CC(C)[C@@H]1CC[C@@H](C)CC1=O | 1.01 ± 0.033 | 1.16 ± 0.11 | 1.04 ± 0.028 | 0.906 ± 0.087 | 0.904 ± 0.037 |  |  |  | 
24 | COC(=O)C[C@H]1C(C)(C)C2(O)OC34CC2C(=O)[C@]1(C)C3CC[C@]1(C)C4=CC(=O)O[C@H]1c1ccoc1 (stereo partly drawn) [8beta-HYDROXYCARAPIN, 3,8-HEMIACETAL] | 1.02 ± 0.014 | 1.07 ± 0.11 | 0.9895 ± 0.0092 | 0.866 ± 0.067 | 0.816 ± 0.019 |  |  |  | 
25 | CS(C)(=O)=O | 1.01 ± 0.081 | 1.05 ± 0.071 | 0.962 ± 0.035 | 1.26 ± 0.071 | 1.05 ± 0.064 |  |  |  | 
26 | Nc1ccc(S(=O)(=O)c2ccc(N)cc2)cc1 | 1.08 ± 0.057 | 0.956 ± 0.063 | 1.02 | 0.94 ± 0.054 | 0.922 ± 0.059 |  |  |  | 
27 | CC(=O)N[C@@H](CC(=O)N[C@@H](CCC(=O)O)C(=O)O)C(=O)O | 1.01 ± 0.014 | 1.055 ± 0.0071 | 0.925 ± 0.011 | 0.958 ± 0.088 | 0.988 ± 0.032 |  |  |  | 
28 | C=CCCCCCCCCC(=O)O | 1.03 ± 0.072 | 1.08 ± 0.13 | 1 ± 0.022 | 1.01 ± 0.025 | 1 ± 0.037 |  |  |  | 
29 | COc1c(-c2ccccc2)oc2c(ccc3occc32)c1=O | 1.03 ± 0.035 | 1.09 ± 0.078 | 1.03 ± 0.021 | 1.09 ± 0.078 | 1.05 ± 0.014 |  |  |  | 
30 | C[n+]1cccc(C(=O)[O-])c1 | 1.03 ± 0.021 | 0.938 ± 0.0085 | 1.01 ± 0.018 | 1.15 ± 0.071 | 1.11 ± 0.092 |  |  |  | 
31 | CCCOc1ccc2[nH]c(NC(=O)OC)nc2c1 | 0.979 ± 0.011 | 1.08 ± 0.2 | 1.13 ± 0.071 | 0.959 ± 0.21 | 0.957 ± 0.035 |  |  |  | 
32 | O=C(NCO)c1cccnc1 | 0.952 ± 0.027 | 0.921 ± 0.022 | 1.04 ± 0.028 | 1.02 ± 0.13 | 0.959 ± 0.013 |  |  |  | 
33 | Oc1c(Cl)cc(Cl)c(Cl)c1Cc1c(O)c(Cl)cc(Cl)c1Cl | 0.934 ± 0.021 | 1.03 ± 0.1 | 1.02 ± 0.028 | 1.34 ± 0.18 | 1.15 ± 0.021 |  |  |  | 
34 | CC(C)C1NC(=O)C2CCCN2C1=O (single isomer, unassigned; isomere) [Cyclo(prolylvalyl) (Isomere)] | 1 ± 0.023 | 0.992 ± 0.054 | 0.958 ± 0.06 | 0.939 ± 0.067 | 0.944 ± 0.11 |  |  |  | 
35 | C[C@H](CCC(=O)O)[C@H]1CC[C@H]2[C@@H]3[C@H](O)C[C@@H]4C[C@H](O)CC[C@]4(C)[C@H]3C[C@H](O)[C@]12C | 0.99 ± 0.043 | 1.07 ± 0.15 | 1.04 ± 0.066 | 1.02 ± 0.13 | 1.07 ± 0.035 |  |  |  | 
36 | CCN[C@@H]1C[C@H](N)[C@@H](O[C@H]2OC(CN)=CC[C@H]2N)[C@H](O)[C@H]1O[C@H]1OC[C@](C)(O)[C@H](NC)[C@H]1O | 0.992 ± 0.026 | 0.903 ± 0.052 | 0.978 ± 0.025 | 0.906 ± 0.15 | 0.953 ± 0.021 |  |  |  | 
